Values without a mark were called inactive. For some assays here: Measured potencies and affinities stand elsewhere. The source made the active and inactive calls. Unless noted, no rule for the calls is given here.
Legend:
[1] = antimalarial activity against Dd2 strain (AID 2302;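 active = growth inhibition above 50% at the single 2 µM test dose, taken to imply half-maximal potency below 2 µM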;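 also: 0% = DMSO untreated growth and 100% = chloroquine plus artemisinin killed control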); conditions: P. falciparum Dd2 in RBCs, LDH growth readout, 72 h; at 2 µM; stronger effect = higher value
[2] = HepG2 cytotoxicity, primary screen, cytotoxicity control for P. falciparum antimalarial project, cell-based, ATP luminescence (AID 2303;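 active = inhibition above 50%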;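 also: 0% = DMSO wells and 100% = digitonin-killed cells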); conditions: HepG2 viability, 24-48 h, at 10 µM, stronger effect = higher value
[3] = molecular target: L-lactate dehydrogenase (Plasmodium falciparum (isolate CDC / Honduras)) (UniProt Q27743); experiment: PfLDH activity inhibition – cell lysate, 3D7 strain, counter-screen for P. falciparum growth inhibition project (AID 2304);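 also: 0% = vehicle and 100% = reference inhibitor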; conditions: P. falciparum 3D7 crude extract, LDH APAD/NBT absorbance; at 2 µM; stronger effect = higher value
[4] = inhibition of 3D7 malaria parasite growth – strain 3D7 (AID 2306);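 also: 0% = DMSO wells and 100% = chloroquine plus artemisinin control wells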; conditions: P. falciparum 3D7 erythrocytic growth, LDH absorbance, 72 h; at 2 µM; stronger effect = higher value
[5] = molecular target: Calcium-dependent protein kinase 1 (Plasmodium falciparum (isolate 3D7)) (UniProt P62344); experiment: PfCDPK1 kinase inhibitors, biochemical, TCAMS library (AID 1159585; cut-off not given, nearly all actives have IC50 up to about 0.98 µM;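 also: inhibitors leave more ATP so luminescence rises with inhibition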); conditions: recombinant PfCDPK1, Kinase-Glo ATP depletion luminescence
[6] = molecular target: Plasmodium falciparum protein kinase 6 (PK6, PF3D7_1337100) (UniProt Q8IDW1); experiment: PfPK6 kinase inhibitors, biochemical, TCAMS library (AID 1159586); conditions: recombinant PfPK6, Kinase-Glo ATP depletion luminescence
[7] = molecular target: Protein kinase 7 (PK7), Plasmodium falciparum 3D7 (PF3D7_0213400) (UniProt Q7YTF7); experiment: inhibition of Plasmodium PK7 catalytic activity – biochemical, TCAMS antimalarial set, Kinase-Glo luminescence (AID 1159587); conditions: recombinant PfPK7, Kinase-Glo ATP depletion luminescence
[8] = molecular target: Calcium-dependent protein kinase 4 (Plasmodium falciparum (isolate 3D7)) (UniProt Q8IBS5); experiment: PfCDPK4 kinase inhibitors, biochemical, TCAMS library (AID 1159588; cut-off not given, nearly all actives have IC50 up to about 0.91 µM); conditions: recombinant PfCDPK4, Kinase-Glo ATP depletion luminescence
Calcium-dependent protein kinase 4 (Plasmodium falciparum (isolate 3D7)), sequence (Q8IBS5 whole entry, looked up): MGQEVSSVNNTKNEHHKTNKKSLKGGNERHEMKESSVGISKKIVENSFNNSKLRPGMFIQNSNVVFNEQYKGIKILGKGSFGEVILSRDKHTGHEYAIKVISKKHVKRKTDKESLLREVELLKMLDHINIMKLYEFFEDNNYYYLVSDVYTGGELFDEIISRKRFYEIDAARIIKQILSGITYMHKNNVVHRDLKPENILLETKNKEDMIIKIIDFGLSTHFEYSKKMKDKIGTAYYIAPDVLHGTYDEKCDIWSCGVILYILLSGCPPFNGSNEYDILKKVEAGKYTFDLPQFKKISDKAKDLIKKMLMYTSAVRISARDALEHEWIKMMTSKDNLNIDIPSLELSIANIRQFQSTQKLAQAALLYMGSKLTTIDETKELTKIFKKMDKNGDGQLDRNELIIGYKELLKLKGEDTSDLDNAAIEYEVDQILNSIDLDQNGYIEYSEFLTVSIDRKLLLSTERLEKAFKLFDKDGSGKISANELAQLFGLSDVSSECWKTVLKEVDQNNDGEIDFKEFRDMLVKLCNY

Plasmodium falciparum protein kinase 6 (PK6, PF3D7_1337100), sequence (Q8IDW1 1-305): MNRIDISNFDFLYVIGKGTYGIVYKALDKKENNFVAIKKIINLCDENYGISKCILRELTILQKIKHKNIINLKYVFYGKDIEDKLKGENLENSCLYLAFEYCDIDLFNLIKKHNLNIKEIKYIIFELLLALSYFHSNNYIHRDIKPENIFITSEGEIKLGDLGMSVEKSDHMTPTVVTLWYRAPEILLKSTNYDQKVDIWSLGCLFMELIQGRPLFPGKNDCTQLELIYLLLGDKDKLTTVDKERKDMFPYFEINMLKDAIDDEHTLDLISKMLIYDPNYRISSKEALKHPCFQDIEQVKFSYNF
Protein kinase 7 (PK7), Plasmodium falciparum 3D7 (PF3D7_0213400), sequence (Q7YTF7 1-343): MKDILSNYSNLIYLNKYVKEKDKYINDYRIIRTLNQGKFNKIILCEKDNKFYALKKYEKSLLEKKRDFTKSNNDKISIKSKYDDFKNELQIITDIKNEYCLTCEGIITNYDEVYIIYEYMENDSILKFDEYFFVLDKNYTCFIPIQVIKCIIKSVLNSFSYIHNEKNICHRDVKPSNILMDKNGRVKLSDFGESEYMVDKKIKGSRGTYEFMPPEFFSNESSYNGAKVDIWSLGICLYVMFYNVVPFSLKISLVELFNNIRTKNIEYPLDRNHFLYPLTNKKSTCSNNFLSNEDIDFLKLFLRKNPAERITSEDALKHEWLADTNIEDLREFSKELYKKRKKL
Calcium-dependent protein kinase 1 (Plasmodium falciparum (isolate 3D7)), sequence (P62344 whole entry, looked up): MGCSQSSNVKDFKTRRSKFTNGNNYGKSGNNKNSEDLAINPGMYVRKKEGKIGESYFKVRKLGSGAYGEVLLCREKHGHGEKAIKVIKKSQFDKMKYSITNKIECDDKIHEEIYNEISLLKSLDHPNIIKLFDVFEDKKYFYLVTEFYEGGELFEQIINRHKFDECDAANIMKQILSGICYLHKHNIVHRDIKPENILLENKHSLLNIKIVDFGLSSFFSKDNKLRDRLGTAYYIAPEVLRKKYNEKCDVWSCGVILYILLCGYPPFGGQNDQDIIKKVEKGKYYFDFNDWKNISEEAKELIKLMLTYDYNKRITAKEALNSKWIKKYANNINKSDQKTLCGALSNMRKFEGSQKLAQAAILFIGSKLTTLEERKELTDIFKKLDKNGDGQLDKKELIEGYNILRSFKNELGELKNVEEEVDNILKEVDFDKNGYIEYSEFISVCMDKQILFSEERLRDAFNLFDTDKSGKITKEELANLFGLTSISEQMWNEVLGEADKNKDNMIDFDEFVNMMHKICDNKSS
L-lactate dehydrogenase (Plasmodium falciparum (isolate CDC / Honduras)), sequence (Q27743 whole entry, looked up): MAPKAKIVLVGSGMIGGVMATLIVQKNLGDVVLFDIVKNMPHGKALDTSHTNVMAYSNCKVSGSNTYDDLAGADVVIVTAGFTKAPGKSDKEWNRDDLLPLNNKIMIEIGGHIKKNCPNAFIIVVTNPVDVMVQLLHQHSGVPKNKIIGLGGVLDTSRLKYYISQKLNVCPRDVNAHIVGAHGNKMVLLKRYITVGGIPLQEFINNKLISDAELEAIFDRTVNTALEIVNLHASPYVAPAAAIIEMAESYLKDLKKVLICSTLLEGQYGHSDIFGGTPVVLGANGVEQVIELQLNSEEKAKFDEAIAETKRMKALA

CC(C)(C)c1ccc(C(=O)Nc2cccc(Nc3c(C(=O)NCc4cccc(C(F)(F)F)c4)cnc4c(O)cccc34)c2)cc1
growth inhibition [1]: 79% (active)
inhibition [2]: 40%
inhibition [3]: 1%
growth inhibition [4]: 83% (active)
outcome [5]: inactive
outcome [6]: inactive
outcome [7]: inactive
outcome [8]: inactive

O=C(NCc1ccc(Cl)c(Cl)c1)c1ccc(-c2nc3ccc(Cl)cc3[nH]2)cc1
growth inhibition [1]: 22%
inhibition [2]: 20%
inhibition [3]: -6%
growth inhibition [4]: 96% (active)
outcome [5]: inactive
outcome [6]: inactive
outcome [7]: inactive
outcome [8]: inactive

O=C(NCc1cccc(C(F)(F)F)c1)c1ccc(CNC(=O)c2ccc(O)c(-c3ccc(Cl)c(Cl)c3)c2)cc1
growth inhibition [1]: 15%
inhibition [2]: 7%
inhibition [3]: 2%
growth inhibition [4]: 92% (active)
outcome [5]: inactive
outcome [6]: inactive
outcome [7]: inactive
outcome [8]: inactive

CN(Cc1ccc(-c2ccc(C(F)(F)F)cc2)cc1)C(=O)Cn1c(CCc2cccc(F)c2F)cc(=O)c2ccc(OCC3CCCN3C)cc21 (stereo not given)
growth inhibition [1]: 37%
inhibition [2]: 100% (active)
inhibition [3]: -6%
growth inhibition [4]: 87% (active)
outcome [5]: inactive
outcome [6]: inactive
outcome [7]: inactive
outcome [8]: inactive

CC(C)c1ccc(CN2CCCCC(NC(=O)c3cc(-c4cccc(F)c4)cs3)C2)cc1 (stereo not given)
growth inhibition [1]: 13%
inhibition [2]: 6%
inhibition [3]: 1%
growth inhibition [4]: 94% (active)
outcome [5]: inactive
outcome [6]: inactive
outcome [7]: inactive
outcome [8]: inactive

O=C(NC1CCC(N2CCCC(OCc3ccccc3)C2)CC1)c1cc2ccccc2[nH]1 (stereo not given)
growth inhibition [1]: 11%
inhibition [2]: 38%
inhibition [3]: -1%
growth inhibition [4]: 94% (active)
outcome [5]: inactive
outcome [6]: inactive
outcome [7]: inactive
outcome [8]: inactive

OCCC1CCN(Cc2ccc(-c3ccc(-c4nc5ccccc5[nH]4)cc3)cc2)CC1
growth inhibition [1]: 98% (active)
inhibition [2]: 35%
inhibition [3]: 2%
growth inhibition [4]: 99% (active)
outcome [5]: inactive
outcome [6]: inactive
outcome [7]: inactive
outcome [8]: inactive

CC(=O)Nc1ncc(C(=O)Nc2cccc(-c3cccc(-c4nc5c(C)cccc5[nH]4)c3)c2)s1
growth inhibition [1]: 64% (active)
inhibition [2]: 15%
inhibition [3]: 4%
growth inhibition [4]: 94% (active)
outcome [5]: inactive
outcome [6]: inactive
outcome [7]: inactive
outcome [8]: inactive

Fc1ccc2nc(-c3ccc(-c4ccc(CN5CCCCC5)cc4)cc3)[nH]c2c1
growth inhibition [1]: 100% (active)
inhibition [2]: 31%
inhibition [3]: -3%
growth inhibition [4]: 98% (active)
outcome [5]: inactive
outcome [6]: inactive
outcome [7]: inactive
outcome [8]: inactive

CCn1c(C2CCN(CCC3CCN(C(=O)/C=C/c4ccc(Cl)c(Cl)c4)CC3)CC2)nc2ccccc21
growth inhibition [1]: 0%
inhibition [2]: 17%
inhibition [3]: 2%
growth inhibition [4]: 86% (active)
outcome [5]: inactive
outcome [6]: inactive
outcome [7]: inactive
outcome [8]: inactive

COc1cccc(CCNCCCCCCNCCc2ccc(Cl)cc2)c1
growth inhibition [1]: 3%
inhibition [2]: 32%
inhibition [3]: -1%
growth inhibition [4]: 100% (active)
outcome [5]: inactive
outcome [6]: inactive
outcome [7]: inactive
outcome [8]: inactive

CCN1CCCC1CN(Cc1ccc(-c2ccc(C(F)(F)F)cc2)cc1)C(=O)Cn1c(CCc2cccc(F)c2F)nc(=O)c2ccccc21 (stereo not given)
growth inhibition [1]: 51% (active)
inhibition [2]: 40%
inhibition [3]: 2%
growth inhibition [4]: 94% (active)
outcome [5]: inactive
outcome [6]: inactive
outcome [7]: inactive
outcome [8]: inactive

O=C1c2ccc([N+](=O)[O-])cc2C(=O)N1c1ccc2[nH]ncc2c1
growth inhibition [1]: -1%
inhibition [2]: 11%
inhibition [3]: -1%
growth inhibition [4]: 87% (active)
outcome [5]: inactive
outcome [6]: inactive
outcome [7]: inactive
outcome [8]: inactive

CC(C)c1ccc(NC(=O)c2ccc(C(=O)NCC3CCN(CC4CCCCC4)CC3)cc2)cc1
growth inhibition [1]: 18%
inhibition [2]: 26%
inhibition [3]: -3%
growth inhibition [4]: 92% (active)
outcome [5]: inactive
outcome [6]: inactive
outcome [7]: inactive
outcome [8]: inactive

Cn1cncc1C(=O)Nc1cccc(-c2cccc(-c3nc4ccc(F)cc4[nH]3)c2)c1
growth inhibition [1]: 45%
inhibition [2]: 16%
inhibition [3]: 3%
growth inhibition [4]: 102% (active)
outcome [5]: inactive
outcome [6]: inactive
outcome [7]: inactive
outcome [8]: inactive

COc1ccc(Oc2cnc(N)nc2N)c(C(C)C)c1
growth inhibition [1]: -2%
inhibition [2]: 58% (active)
inhibition [3]: 4%
growth inhibition [4]: 97% (active)
outcome [5]: inactive
outcome [6]: inactive
outcome [7]: inactive
outcome [8]: inactive

Clc1ccc(-c2cc(-c3csc(NCCN4CCCCC4)n3)on2)cc1
growth inhibition [1]: 30%
inhibition [2]: 81% (active)
inhibition [3]: -9%
growth inhibition [4]: 91% (active)
outcome [5]: inactive
outcome [6]: inactive
outcome [7]: inactive
outcome [8]: inactive

O=C(Nc1ccc(C(F)(F)F)cc1)Nc1cccc([N+](=O)[O-])c1
growth inhibition [1]: 98% (active)
inhibition [2]: 20%
inhibition [3]: 4%
growth inhibition [4]: 101% (active)
outcome [5]: inactive
outcome [6]: inactive
outcome [7]: inactive
outcome [8]: inactive

CC(C)N(CCOc1ccc2c(c1)N(C(=O)Nc1cc(Br)cc(C(F)(F)F)c1)CC2)C(C)C
growth inhibition [1]: 100% (active)
inhibition [2]: 8%
inhibition [3]: 5%
growth inhibition [4]: 101% (active)
outcome [5]: inactive
outcome [6]: inactive
outcome [7]: inactive
outcome [8]: inactive

CC1(C)N=C(N)N=C(N)N1OCCCSc1ccccc1
growth inhibition [1]: 94% (active)
inhibition [2]: 69% (active)
inhibition [3]: 0%
growth inhibition [4]: 93% (active)
outcome [5]: inactive
outcome [6]: inactive
outcome [7]: inactive
outcome [8]: inactive

Cc1cc(C(F)(F)F)cc(-n2ncc(-c3ccc(C(=O)NCc4ccccc4N)cc3)c2N)n1
growth inhibition [1]: 89% (active)
inhibition [2]: 10%
inhibition [3]: 3%
growth inhibition [4]: 99% (active)
outcome [5]: inactive
outcome [6]: inactive
outcome [7]: inactive
outcome [8]: inactive

COc1ccc2nccc([C@@H](O)CN3CCC(NCc4nc5c(OCc6ccccc6)cccc5[nH]4)CC3)c2c1
growth inhibition [1]: 34%
inhibition [2]: 6%
inhibition [3]: 3%
growth inhibition [4]: 101% (active)
outcome [5]: inactive
outcome [6]: inactive
outcome [7]: inactive
outcome [8]: inactive

CCN(CCCN1CCCCC1)c1cc(C)nc(Nc2cc(Br)ccc2C)n1
growth inhibition [1]: 39%
inhibition [2]: 32%
inhibition [3]: -7%
growth inhibition [4]: 98% (active)
outcome [5]: inactive
outcome [6]: inactive
outcome [7]: inactive
outcome [8]: inactive

CCN(CC)CCOC(=O)c1ccc(NC(=O)c2cn(-c3ccccc3)nc2-c2cccs2)cc1
growth inhibition [1]: 59% (active)
inhibition [2]: 25%
inhibition [3]: 3%
growth inhibition [4]: 100% (active)
outcome [5]: inactive
outcome [6]: inactive
outcome [7]: inactive
outcome [8]: inactive

CCN1CCN(Cc2ccc(-c3ccc(NS(=O)(=O)c4cccc5cccnc45)cc3)cc2)CC1
growth inhibition [1]: 42%
inhibition [2]: 29%
inhibition [3]: -2%
growth inhibition [4]: 90% (active)
outcome [5]: inactive
outcome [6]: inactive
outcome [7]: inactive
outcome [8]: inactive

CN(C)c1ccc(-c2ccc(C(=O)NC3CCN(Cc4ccc(F)cc4)CC3)s2)cc1
growth inhibition [1]: 19%
inhibition [2]: 34%
inhibition [3]: -1%
growth inhibition [4]: 87% (active)
outcome [5]: inactive
outcome [6]: inactive
outcome [7]: inactive
outcome [8]: inactive

O=c1cc(NCCCNCc2cc3ccccc3s2)[nH]c2ccccc12
growth inhibition [1]: -3%
inhibition [2]: 3%
inhibition [3]: -1%
growth inhibition [4]: 89% (active)
outcome [5]: inactive
outcome [6]: inactive
outcome [7]: inactive
outcome [8]: inactive

O=C(Nc1cccc(C(F)(F)F)c1)c1cc([N+](=O)[O-])cc2cn[nH]c12
growth inhibition [1]: 69% (active)
inhibition [2]: 60% (active)
inhibition [3]: 3%
growth inhibition [4]: 101% (active)
outcome [5]: inactive
outcome [6]: inactive
outcome [7]: inactive
outcome [8]: inactive

CCCn1c(SCC(=O)Nc2cc(C(F)(F)F)ccc2Cl)n[nH]c1=O
growth inhibition [1]: 94% (active)
inhibition [2]: -6%
inhibition [3]: -2%
growth inhibition [4]: 96% (active)
outcome [5]: inactive
outcome [6]: inactive
outcome [7]: inactive
outcome [8]: inactive

Cc1cccc(C)c1CNc1ccnc2cc(C#N)ccc12
growth inhibition [1]: 99% (active)
inhibition [2]: 20%
inhibition [3]: -1%
growth inhibition [4]: 100% (active)
outcome [5]: inactive
outcome [6]: inactive
outcome [7]: inactive
outcome [8]: inactive

Cc1cc(OCCCN2CCC(NS(=O)(=O)c3ccc(Cl)c(Cl)c3)C2)c2ccccc2n1 (stereo not given)
growth inhibition [1]: 37%
inhibition [2]: 28%
inhibition [3]: 1%
growth inhibition [4]: 87% (active)
outcome [5]: inactive
outcome [6]: inactive
outcome [7]: inactive
outcome [8]: inactive

Oc1ccc(CCNc2nc(NCCCOc3ccccc3-c3ccncc3)nc(N3CCNCC3)n2)cc1
growth inhibition [1]: -3%
inhibition [2]: 8%
inhibition [3]: 1%
growth inhibition [4]: 96% (active)
outcome [5]: inactive
outcome [6]: inactive
outcome [7]: inactive
outcome [8]: inactive

O=[N+]([O-])c1cccc(NC(=S)N2CCCN(Cc3ccc(C(F)(F)F)cc3)CC2)c1
growth inhibition [1]: 49%
inhibition [2]: 11%
inhibition [3]: 0%
growth inhibition [4]: 90% (active)
outcome [5]: inactive
outcome [6]: inactive
outcome [7]: inactive
outcome [8]: inactive

CCN(CC1CCN(CC2(O)CCOCC2)CC1)c1cc(C)nc(Nc2ccc(Cl)cc2)n1
growth inhibition [1]: 99% (active)
inhibition [2]: 34%
inhibition [3]: -4%
growth inhibition [4]: 101% (active)
outcome [5]: inactive
outcome [6]: inactive
outcome [7]: inactive
outcome [8]: inactive

CCOc1cccc(C2c3c(oc4ccccc4c3=O)C(=O)N2CCN(CC)CC)c1 (stereo not given)
growth inhibition [1]: 66% (active)
inhibition [2]: 5%
inhibition [3]: -2%
growth inhibition [4]: 100% (active)
outcome [5]: inactive
outcome [6]: inactive
outcome [7]: inactive
outcome [8]: inactive

FC(F)(F)c1ccc2nccc(NN=Cc3ccccc3Cl)c2c1
growth inhibition [1]: 83% (active)
inhibition [2]: -6%
inhibition [3]: 5%
growth inhibition [4]: 101% (active)
outcome [5]: inactive
outcome [6]: inactive
outcome [7]: inactive
outcome [8]: inactive

O=C(Nc1ccc(Cl)cc1)Nc1cccc(-c2cc(CNCCc3ccccc3)oc2-c2ccncc2)c1
growth inhibition [1]: 92% (active)
inhibition [2]: 40%
inhibition [3]: 1%
growth inhibition [4]: 101% (active)
outcome [5]: inactive
outcome [6]: inactive
outcome [7]: inactive
outcome [8]: inactive

COc1cc2ncnc(Nc3ccc(OCc4ccccc4)c(OCc4ccccc4)c3)c2cc1OC
growth inhibition [1]: 57% (active)
inhibition [2]: 4%
inhibition [3]: -1%
growth inhibition [4]: 100% (active)
outcome [5]: inactive
outcome [6]: inactive
outcome [7]: inactive
outcome [8]: inactive

COc1ccc(-c2ccc(CNCc3ccsc3)cc2)cc1S(=O)(=O)NCCN1CCCC1
growth inhibition [1]: 30%
inhibition [2]: 22%
inhibition [3]: 3%
growth inhibition [4]: 94% (active)
outcome [5]: inactive
outcome [6]: inactive
outcome [7]: inactive
outcome [8]: inactive

COc1ccc(C(C)Nc2nc(N)c3cc(OC)c(OC)cc3n2)cc1 (stereo not given)
growth inhibition [1]: 28%
inhibition [2]: 23%
inhibition [3]: -2%
growth inhibition [4]: 101% (active)
outcome [5]: inactive
outcome [6]: inactive
outcome [7]: inactive
outcome [8]: inactive
